From PubChem BioAssay AID504465 (National Center for Advancing Translational Sciences (NCATS), 2011)
Screen size: about 2,100 compounds; about 210 (10%) were called active. Inconclusive results (about 53%) are left out. Calls follow the shape of the dose curve; as a rule, active = well fitted inhibition curve with a large enough effect; inconclusive = small, poorly fitted or top-dose-only effect, or effect the other way; inactive = no such curve, though single readings can be large or run the other way. The list shows a part of the results. Entries that show only a call come without a potency.

Assay: IN Cell qHTS Assay for Inhibitors of the mTORC1 Signaling Pathway in MEF (Tsc2-/-, p53-/-) Cells: Sytravon; also: nearly all actives have a fitted effect of over 60% in size
Conditions: phospho-rpS6 immunofluorescence, 24 h; series mostly up to 38.3 µM
Excerpt: NIH Molecular Libraries Probe Production Centers Network [MLPCN] NIH Chemical Genomics Center [NCGC] MLPCN Grant: NS059428-01 Assay Submitter (PI): Blenis, John; Hoffman, Greg; Harvard University NCGC Assay Overview: Thee mammalian target of rapamycin (mTOR) is an intracellular serine/threonine kinase Aberrant regulation of mTOR signaling plays a causative role in a number of human diseases, including cancer, benign tumors such as lymphangioleiomyomatosis (LAM) and Tuberous Sclerosis Complex (TSC), and metabolic diseases such as diabetes and obesity. This project aims to identify inhibitors of ribosomal protein S6 (rpS6) phosphorylation. The phosphorylation of rpS6 is a key event downstream of mTOR activation. The assay uses a phospho-specific antibody of phospho-rpS6 to detect inhibitors of mTOR activation. Mutations in the Tsc1 and Tsc2 genes are the underlying genetic lesions responsible for TSC, causing constitutive activation of the mTORC1 pathway and leading to profound effects on cell metabolism. Aberrant metabolism in cancer has recently received significant attention as a target to develop therapeutic agents in the treatment of cancer1. As Tsc2-/- cells have lost the ability to respond to energy and growth factor deprivation, these cells are unable to properly down regulate cellular biosynthetic processes in response to metabolic stress, and are thus extremely sensitive to glucose deprivation-induced death.2 A central goal of this project is to explore the unique cell survival and metabolic properties of cells with Tsc1 or Tsc2 by screening for compounds that selectively target the Tsc2-/- MEFs by screening both Tsc2-/- and WT MEF cell lines. We hope to better understand these aspects of TSC physiology in order to exploit them for therapeutic benefit.
NCGC IN Cell Assay Protocol: For quantitative high throughput analysis of mTORC1 signaling, we developed a cell-based assay for immuno-fluorescence based detection of rpS6 phosphorylation on the Acumen Explorer that will be used a platform for the primary small molecule screen. Mouse embryonic fibroblasts (MEFs) are cultured in 1536-well plates using DMEM + 10% FBS. Twenty-four hrs after plating, test compounds (solubilized in DMSO) are delivered and incubated with the cells for 24 hrs at 37 degree Celsius. Following the incubation, media with compound is aspirated and the cells are fixed in 4% paraformaldehyde (PFA) containing PBS + 0.2% TX-100. Next, PFA is aspirated, cells are washed two times with PBS plus 0.2% TX-100 and the cells are blocked for 1 hr at room temperature (blocking buffer: LiCOR Blocking Buffer plus 0.2% TX-100). This is followed by aspiration and staining with Alexa-488 conjugated-phospho-rpS6 Ser235/236 antibody for 2 hours at room temperature (Cell Signaling Technology # 4803, 1:50 dilution in blocking buffer). Cells are washed two times with PBS plus 0.2% TX-100, and stained with 10 uM propidium iodide (PI) for 20-25 minutes for cell number measurement (1:500 dilution of Hoescht staining is also added for IN Cell imaging). Active wells which are selected (based on Acumen results) are imaged on the IN Cell 1000 (GE Healthcare) using the D360/40X and HQ480/40X excitation filters for the Hoechst and Alexa-488 cytoplasmic stains, respectively. The fluorescence emission filters used were HQ460/40M and HQ535/50M for the Hoechst and Alexa-488 cytoplasmic stains, respectively. The normalized phospho-S6 staining is calculated as the ratio of […] for the single concentration rapamycin control (7.5 nM) and DMSO columns. […] Inhibition of the pathway is defined based on the normalized phospho-S6 intensity in rapamycin treated cells. Each treatment is reported as the % positive cells in the well, where thresholds are defined by selecting wells with the highest and lowest signal and differentiating between the % non-active and % active populations. […]
Potency is read from the fitted curve at half-maximal effect.

Row | Structure (SMILES) | Potency
1 | CCOCCc1nn2c(=O)cc(COC(=O)c3ccc(NC(=O)c4cccs4)cc3)nc2s1 | inactive
2 | Cc1cc(N2CCN(C)CC2)nc2ccc(NC(=O)c3ccc(C(C)(C)C)cc3)cc12 | 1.85 µM (active)
3 | COc1ccc(-c2nc(SCC(=O)Nc3ccc4c(c3)OCO4)c(-c3ccc(OC)cc3)[nH]2)cc1 | inactive
4 | NS(=O)(=O)c1ccc(CCNC(=O)C2COc3ccccc3C2)cc1 (stereo not given) | inactive
5 | CCc1ccc(C(=O)c2cnc3ccc(F)cc3c2S(=O)(=O)c2ccccc2)cc1 | 4.65 µM (active)
6 | Cc1cccc(C)c1NC(=O)c1cc(S(=O)(=O)N2CCCc3ccccc32)ccc1F | inactive
7 | Cc1ccc(NC(=O)c2c(C)oc3ccc(O)c(CN4CCCCCC4)c23)c(C)c1 | inactive
8 | CC(C)c1ccc(C2CC(=O)Nc3cc4c(cc32)OCCO4)cc1 (stereo not given) | inactive
9 | O=C(CSc1cn(CCNC(=O)c2ccccc2F)c2ccccc12)Nc1ccc(F)cc1 | inactive
10 | CCCc1cc(N2CCN(c3ccccc3)CC2)n2cnnc2n1 | inactive
11 | CC(=O)c1ccc(N2CCN(c3ncnc4c3c(-c3ccccc3)cn4-c3cccc(C)c3)CC2)cc1 | inactive
12 | Cc1ccccc1NC(=O)CSc1nc2ccc(NC(=O)c3ccccc3)cc2s1 | inactive
13 | COC(=O)c1cc(C)nc2c1c(=O)nc(SCc1ccccc1Cl)n2C1CC1 | inactive
14 | CCOc1ccc(NC(=O)CSc2c3c(nc4ccccc24)CCCC3)cc1 | inactive
15 | CCN(C(=O)c1cc2c(=O)oc3ccc(C)cc3c2s1)c1ccccc1F | inactive
16 | Cc1ccc(C(=O)n2nc(C)c(S(=O)(=O)N3CCCCCC3)c2C)cc1 | inactive
17 | COc1ccc2c(c1)CC(C(=O)Nc1cc(Cl)ccc1C)CO2 (stereo not given) | inactive
18 | CCC(C)S(=O)(=O)c1oc(-c2ccc(F)cc2)nc1S(=O)(=O)c1ccc(F)cc1 (stereo not given) | 1.04 µM (active)
19 | CC(=O)c1ccc(NC(=O)CC2Nc3cccc4cccc(c34)NC2=O)cc1 (stereo not given) | inactive
20 | CCC1CCCCN1CCCNC(=O)c1ccc2c(c1)N(Cc1cccc(Cl)c1)C(=O)c1ccccc1S2(=O)=O (stereo not given) | inactive
21 | CCCN1CCN(CCCNC(=O)c2cc3c(s2)-c2c(C)cccc2OC3)CC1 | 18.5 µM (active)
22 | CC(=O)N1c2ccc(S(=O)(=O)NCC3CCC(C(=O)Nc4cc(C)cc(C)c4)CC3)cc2CC1C (stereo not given) | inactive
23 | Cc1cc(NC(=O)C2CCC(CNS(=O)(=O)c3ccc(Br)s3)CC2)ccc1Br (stereo not given) | inactive
24 | COc1ccc(Nc2cc(C(=O)NCCCN3CCN(c4ccc(OC)cc4)CC3)c3ccccc3n2)cc1 | inactive
25 | CN(C)c1ccc(/C=C(\C#N)c2nc(-c3ccc(Cl)c(Cl)c3)cs2)cc1 | inactive
